D2 antagonist – HTS Assay for Allosteric Antagonists of the Human D2 Dopamine Receptor: Primary Screen for Antagonists; inhibition, % at 10 µM; HEK293 TREx D2 cells, calcium flux, dopamine EC80; 340,000 tested, 2% active; D(2) dopamine receptor (Homo sapiens), P14416; in the data active = inhibition above about 30%; inactive = below that, where a call was filed
Target sequence (P14416 whole entry, looked up): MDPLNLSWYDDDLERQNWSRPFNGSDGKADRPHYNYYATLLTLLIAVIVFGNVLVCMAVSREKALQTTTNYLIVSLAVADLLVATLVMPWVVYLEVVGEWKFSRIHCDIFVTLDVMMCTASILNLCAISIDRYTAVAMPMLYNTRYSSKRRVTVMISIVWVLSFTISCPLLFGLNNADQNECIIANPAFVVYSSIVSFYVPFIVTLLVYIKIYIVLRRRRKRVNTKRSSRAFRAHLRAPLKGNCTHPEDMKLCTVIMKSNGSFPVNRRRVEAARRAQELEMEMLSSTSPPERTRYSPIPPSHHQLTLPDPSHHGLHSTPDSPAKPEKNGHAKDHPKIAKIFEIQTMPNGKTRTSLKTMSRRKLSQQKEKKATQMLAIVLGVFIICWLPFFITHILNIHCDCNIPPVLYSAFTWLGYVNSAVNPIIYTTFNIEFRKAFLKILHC
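Read-out: kinetic calcium fluorescence (1 cycle/s) in inducible HEK293 T-REx D2 cells after an EC80 dopamine addition that followed 180 s compound preincubation. Loss of the dopamine response indicates antagonism.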
D2 ag-1 – Beta-Arrestin HTS for Positive Allosteric Modulators of the Human D2 Dopamine Receptor: Agonists; activation, % (no concentration beside the values); AID 624465, 2012; 360,000 tested, 0.084% active; DiscoveRx PathHunter D2 beta-arrestin, luminescence, 90 min; 100% = 57 uM dopamine signal; in the data active = activation above about 40%
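Agonist mode: compounds alone added to overnight-plated D2 PathHunter cells for 90 min at 37 C, with 57 uM final dopamine (EC100) defining full response. Beta-arrestin recruitment detected by chemiluminescent reagent, read after 1 h at ambient temperature.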
D2 PAM-1 – Beta-Arrestin HTS for Positive Allosteric Modulators of the Human D2 Dopamine Receptor: Potentiators | AID 624464, 2012 | D(2) dopamine receptor (Homo sapiens), P14416 | potentiation, % (no concentration beside the values) | DiscoveRx D2 beta-arrestin cells, luminescence, 90 min; 100% = 57 uM dopamine signal | 360,000 tested, 0.23% active; in the data active = potentiation above about 50%
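PathHunter beta-arrestin assay in DiscoveRx D2 cells. Compounds were added with an EC20 of dopamine (50 nM final) for 90 min at 37 deg C. Luminescence was read 1 h after detection reagent, with 57 uM dopamine as the EC100 control.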
D2 PAM-2 – HTS Assay for Positive Allosteric Modulators of the Human D2 Dopamine Receptor: Primary Screen for Potentiators | D(2) dopamine receptor (Homo sapiens), P14416 | HEK293 T-REx D2, calcium flux, EC20 dopamine potentiation | potentiation, % at 10 µM | 340,000 tested, 0.34% active | AID 485347, 2010;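 active = potentiation over 3 SD above the plate norm, cut at about 30% in these data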
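Tetracycline-induced Hek293 Trex D2 cells, force-coupled to calcium, loaded with no-wash calcium dye. Compound added with 180 s kinetic read for agonism, then EC20 dopamine and a further 180 s read for potentiation.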
D2 ag-2 – HTS Assay for Allosteric Agonists of the Human D2 Dopamine Receptor: Primary Screen for Agonists; activation, % at 2 µM; 340,000 tested, 0.53% active; D(2) dopamine receptor (Homo sapiens), P14416; AID 485358, 2010; HEK293 T-REx D2 cells, calcium flux agonist mode;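 active = activation over 3 SD above normal in the single-dose calcium agonist read, cut at about 30% in these data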
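HEK293 Trex D2 cells, tetracycline-induced, o/n 30 C 5% CO2; no-wash Ca dye, RT 30–90 min; 10-cycle baseline, 23 nl cpd added, kinetic Ca read 180 s; agonist hits = positive Ca response.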
Numbers stand for hits; - = inactive; ? = inconclusive; . = no result given; ! = a repeat was not active. In the library only some 2.4% were active in any assay of this set; here they are far more common.

SMILES	D2 antagonist	D2 ag-1	D2 PAM-1	D2 PAM-2	D2 ag-2
Cc1cccc(OCc2cc(=O)n3c4c(sc3n2)CCCC4)c1C	.	.	.	-	-
COc1cccc(NS(=O)(=O)c2ccc(S(=O)(=O)N3CCCC3)cc2)c1	-	-	-	-	-
Cc1ccc(CC(=O)NCc2ccc(Cl)cc2)cc1	53	-	-	-	-
O=C(O)CN1C(c2ccccc2O)Nc2ccc(Br)cc2C1c1ccccc1 (configuration not stated)	-	-	-	-	-
CC(=O)Nc1ccc(S(=O)(=O)N2CCN(c3cc(C(F)(F)F)ccn3)CC2)cc1	-	-	-	-	-
COc1ccc(-c2c(C)[nH]n3c(=O)c(Cc4ccccc4)c(C)nc23)cc1OC	34.9	-	-	-	-
COc1ccc(NC(=O)CC2SC(=O)NC2=O)cc1 (configuration not stated)	-	-	-	36	-
Cc1cccc(OC(=O)c2nc(SCc3ccccc3F)ncc2Cl)c1	.	.	.	-	.
O=C(NC1CCCC1)c1ccc(CS(=O)(=O)Cc2ccccc2F)o1	-	-	-	-	-
CCCCOC(=O)c1ccc(NC(=O)CSc2nc3c(c(=O)[nH]2)CCC3)cc1	.	.	.	-	-
COc1cccc(NC(=O)C2CCCN2C(=O)Nc2cccc(F)c2)c1 (configuration not stated)	-	-	-	-	-
Cc1cc(NC(=O)CCN2CCC(C)CC2)ccc1Br	39	-	-	-	-
Cc1ccc(/C(N)=N/OC(=O)c2ccco2)cc1	-	-	56	-	-
Cc1cc2ccc(C)c(C)c2nc1SCC(=O)c1cccs1	60.4	-	-	-	-
COc1ccc(S(=O)(=O)N2CCC3(CC2)CC(=O)c2ccccc2O3)cc1OC	45.2	-	-	-	-
OCCNCc1cc(Br)ccc1OCc1ccccc1Cl	42	-	-	-	-
CN1C(=O)N(CC(=O)N2CCN(c3ncccn3)CC2)C(=O)C12CCCCC2	-	-	-	-	-
N/C(=N\OC(=O)c1ccc(Cl)cc1Cl)c1ccc(Cl)cc1	-	?	114	-	-
CN(C)/C=N/c1ncc(C(=O)c2ccc(Cl)cc2Cl)s1	-	-	-	-	-
OC(COc1ccc(F)cc1Cl)CN1CCC(Cc2ccccc2)CC1 (configuration not stated)	-	-	-	-	-
Cc1ccccc1C(=O)NC1CCN(Cc2ccccc2)CC1	-	-	-	-	-
COc1cc(OC)c2c(-c3ccccc3)cc(=O)oc2c1C(CC(=O)N1CCOCC1)c1ccc(N(C)C)cc1 (configuration not stated)	31	-	-	-	-
Cc1ccc(CN2CCN(C(=O)C3CCC3)CC2)cc1	-	-	-	-	-
c1ccc(N2CCN(Cc3ccc4c(c3)OCO4)CC2)nc1	.	65.3	90.8	.	.
CC1CCN(CCNC(=S)Nc2ccc(Cl)cc2)CC1	31	-	-	-	-
SMILES	D2 antagonist	D2 ag-1	D2 PAM-1	D2 PAM-2	D2 ag-2
COc1ccc(CN2CCC(C(=O)c3ccc(F)cc3)CC2)cc1	78	-	-	-	-
N/C(=N\OC(=O)c1cccc(Cl)c1)c1ccncc1	-	?	-	-	-
COc1ccc(S(=O)(=O)NCc2cn3c(C)csc3n2)cc1F	31.7	-	-	-	-
COc1ccc(/C=N/NC(=O)c2nn(-c3ccc(C)c(C)c3)c(=O)c3ccccc23)cc1	44.7	-	-	-	-
COc1ccc(-n2ccnc2SCC(=O)Nc2cccc(OC)c2)cc1	.	.	.	-	-
c1ccc(N2CCN(c3nc(-c4cccs4)nc4ccccc34)CC2)cc1	.	-	-	-	.
CC(=O)Nc1ccc(NC(=O)COc2cc(O)c3c(c2)OC(C)(C)CC3=O)cc1	-	-	-	-	-
CCc1ccc(OCC(=O)Nc2c(C(=O)c3ccc(Br)cc3)oc3ccccc23)cc1	.	.	.	-	-
Cc1ccc2[nH]c3nc(N/N=C/c4cccc(O)c4)nnc3c2c1	36.7	-	-	-	-
S=C1SCN(Cc2ccccn2)CN1Cc1ccco1	36.1	-	-	-	-
O=C(c1ccc(F)cc1)C1CCN(Cc2cn[nH]c2-c2ccc(F)cc2)CC1	94	-	-	-	-
CC(=O)N(C(C)=O)N1C(=O)c2cccc3c(N4CCOCC4)ccc(c23)C1=O	-	-	-	-	-
Cc1cnc(C(=O)OCC(=O)NCc2ccccc2)cn1	-	-	-	-	-
CC(C)c1ccc(OCC(=O)N(Cc2cccs2)C2CCS(=O)(=O)C2)cc1 (configuration not stated)	.	.	.	-	-
Cc1ccc(NC(=O)CN2CCN(C(=O)c3ccco3)CC2)cc1S(=O)(=O)N(C)C	.	44.5	-	.	.
COc1ccccc1NC(=O)c1cc2cc3ccc(OC)c(Cl)c3nc2s1	.	.	.	-	-
COc1ccc2c(C(=O)CN3CCSCC3)c[nH]c2c1	-	-	-	-	-
COc1ccc(C)cc1NC(c1nnc(-c2ccccc2)o1)c1ccc(F)cc1Cl (configuration not stated)	.	.	.	-	-
Cc1cc(C)cc(NC(=O)N2CCC(CN3CCc4ccccc4C3)CC2)c1	.	.	.	-	.
CCOc1ccccc1NC(=O)CSc1ccc([N+](=O)[O-])cc1	41	-	-	-	-
COC(=O)C(C)NC(=O)N1CCN(c2nnc(C)c3c(C)n(-c4ccc(Cl)cc4)nc23)CC1 (configuration not stated)	.	.	.	-	-
O=C1N[C@@H](Cc2ccccc2)[C@@H](c2ccco2)O1	32	-	-	-	-
COc1ccc(S(=O)(=O)N2CCOC23CCN(C(=O)c2ccccc2OC)CC3)cc1	-	-	-	-	-
COc1cc(C2N(c3ccccc3)CCN2c2ccccc2)ccc1OC(C)=O	-	-	-	-	-
O=C(CSc1nccn1Cc1ccc(F)cc1)NCc1ccc(F)cc1	.	.	.	-	-
Nc1nc(SCC(=O)Nc2ccc(Cl)cc2)[nH]c(=O)c1-c1ccccc1	35.6	-	-	-	-
COC(=O)c1ccc(CN2CCCC(CO)(Cc3ccccc3F)C2)cc1 (configuration not stated)	84	-	-	-	-
COc1ccccc1NC(=O)C1=C(C)Nc2nc(SCc3ccc(Cl)cc3)nn2C1c1ccccc1Cl (configuration not stated)	.	.	.	-	-
Cc1ccc(S(=O)(=O)c2c(O)cc(C)c(NS(=O)(=O)c3ccc(Br)cc3)c2C)cc1	.	.	.	-	-
CCC(=O)N1CCc2cc(S(=O)(=O)NCCC(=O)N3CCc4ccccc4C3)ccc21	-	-	-	-	-
